Test results taken from the supplement of paper PMC11732987, “Enantioselective OTUD7B fragment discovery through chemoproteomics screening and high-throughput optimisation” (Communications Chemistry, 2025).

Tests used:
Test in all cases: log2 ratio of Biotin-Ahx-Ub-VS probe labelling (fragment/DMSO); higher = less target engagement (more negative = stronger competition), active = hit call of the paper (q ≤ 0.05, log2 ratio ≤ -1)
Settings in all cases: compound concentration: 200 uM; treatment time: 3 h
USP42 = molecular target: T1, USP42 (UniProt Q9H9J4)
T1 sequence (whole entry): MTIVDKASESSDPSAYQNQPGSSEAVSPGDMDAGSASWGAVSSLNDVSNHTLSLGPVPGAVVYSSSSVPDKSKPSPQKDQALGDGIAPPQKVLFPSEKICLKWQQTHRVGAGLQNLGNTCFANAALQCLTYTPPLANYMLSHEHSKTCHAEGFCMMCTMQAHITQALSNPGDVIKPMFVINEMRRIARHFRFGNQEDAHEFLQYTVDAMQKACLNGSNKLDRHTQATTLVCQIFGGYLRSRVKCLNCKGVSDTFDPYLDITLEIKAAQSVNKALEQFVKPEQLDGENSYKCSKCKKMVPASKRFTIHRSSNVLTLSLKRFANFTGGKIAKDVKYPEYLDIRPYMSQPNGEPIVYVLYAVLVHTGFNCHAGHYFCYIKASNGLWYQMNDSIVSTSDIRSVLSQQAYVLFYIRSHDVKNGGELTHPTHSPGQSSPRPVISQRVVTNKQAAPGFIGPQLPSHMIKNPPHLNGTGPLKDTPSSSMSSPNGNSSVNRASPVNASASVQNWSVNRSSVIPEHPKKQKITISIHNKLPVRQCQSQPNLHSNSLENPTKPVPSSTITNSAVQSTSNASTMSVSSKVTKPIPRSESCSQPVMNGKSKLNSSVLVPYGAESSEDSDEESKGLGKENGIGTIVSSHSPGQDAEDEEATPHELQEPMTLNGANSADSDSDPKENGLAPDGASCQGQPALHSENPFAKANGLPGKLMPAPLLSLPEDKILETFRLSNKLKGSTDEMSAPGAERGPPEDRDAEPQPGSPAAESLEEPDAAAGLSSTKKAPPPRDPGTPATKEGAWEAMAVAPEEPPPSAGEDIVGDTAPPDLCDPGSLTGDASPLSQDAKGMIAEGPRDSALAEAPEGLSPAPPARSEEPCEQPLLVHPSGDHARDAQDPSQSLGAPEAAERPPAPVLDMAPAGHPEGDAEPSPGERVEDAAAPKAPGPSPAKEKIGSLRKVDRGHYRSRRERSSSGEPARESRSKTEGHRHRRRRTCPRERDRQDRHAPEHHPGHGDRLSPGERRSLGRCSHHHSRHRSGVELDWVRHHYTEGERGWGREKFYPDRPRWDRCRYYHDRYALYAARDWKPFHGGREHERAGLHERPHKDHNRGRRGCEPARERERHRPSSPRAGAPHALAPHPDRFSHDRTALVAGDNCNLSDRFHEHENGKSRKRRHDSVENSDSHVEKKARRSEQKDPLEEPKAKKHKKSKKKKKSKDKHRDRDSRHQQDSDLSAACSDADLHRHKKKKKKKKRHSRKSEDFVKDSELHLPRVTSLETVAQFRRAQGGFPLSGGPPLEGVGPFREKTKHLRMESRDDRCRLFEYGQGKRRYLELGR
Procedure, shortened: (§1)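 HEK293T lysate in Tris/CHAPS/IGEPAL buffer with protease inhibitors (495 µg per sample) was given fragment at 200 µM or vehicle for 3 h, in triplicate. It then received Biotin-Ahx-Ub-VS at 0.5 µM final for 1 h. Labelled DUBs were NeutrAvidin-enriched, digested with LysC and trypsin, and run by diaPASEF LC-MS/MS. Values are average log2 fragment/vehicle ratios by unpaired t-test on global-median-normalised Spectronaut quantities of proteins with ≥2 unique peptides.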

USP46 = USP46 (UniProt P62068)
USP46, sequence (P62068 whole entry): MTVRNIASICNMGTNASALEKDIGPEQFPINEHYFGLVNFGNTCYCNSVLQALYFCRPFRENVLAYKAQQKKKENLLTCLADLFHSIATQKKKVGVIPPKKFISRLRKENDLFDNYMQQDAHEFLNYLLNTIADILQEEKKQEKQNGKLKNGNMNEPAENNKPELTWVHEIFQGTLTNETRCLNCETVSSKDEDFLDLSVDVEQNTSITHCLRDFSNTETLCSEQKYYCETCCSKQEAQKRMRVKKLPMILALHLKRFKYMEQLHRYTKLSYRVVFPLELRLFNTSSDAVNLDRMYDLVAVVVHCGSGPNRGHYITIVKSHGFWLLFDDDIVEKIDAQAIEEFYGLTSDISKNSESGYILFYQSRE
Procedure, shortened: as §1

USP47 = molecular target: T2, USP47 (UniProt Q96K76)
T2 sequence (whole entry): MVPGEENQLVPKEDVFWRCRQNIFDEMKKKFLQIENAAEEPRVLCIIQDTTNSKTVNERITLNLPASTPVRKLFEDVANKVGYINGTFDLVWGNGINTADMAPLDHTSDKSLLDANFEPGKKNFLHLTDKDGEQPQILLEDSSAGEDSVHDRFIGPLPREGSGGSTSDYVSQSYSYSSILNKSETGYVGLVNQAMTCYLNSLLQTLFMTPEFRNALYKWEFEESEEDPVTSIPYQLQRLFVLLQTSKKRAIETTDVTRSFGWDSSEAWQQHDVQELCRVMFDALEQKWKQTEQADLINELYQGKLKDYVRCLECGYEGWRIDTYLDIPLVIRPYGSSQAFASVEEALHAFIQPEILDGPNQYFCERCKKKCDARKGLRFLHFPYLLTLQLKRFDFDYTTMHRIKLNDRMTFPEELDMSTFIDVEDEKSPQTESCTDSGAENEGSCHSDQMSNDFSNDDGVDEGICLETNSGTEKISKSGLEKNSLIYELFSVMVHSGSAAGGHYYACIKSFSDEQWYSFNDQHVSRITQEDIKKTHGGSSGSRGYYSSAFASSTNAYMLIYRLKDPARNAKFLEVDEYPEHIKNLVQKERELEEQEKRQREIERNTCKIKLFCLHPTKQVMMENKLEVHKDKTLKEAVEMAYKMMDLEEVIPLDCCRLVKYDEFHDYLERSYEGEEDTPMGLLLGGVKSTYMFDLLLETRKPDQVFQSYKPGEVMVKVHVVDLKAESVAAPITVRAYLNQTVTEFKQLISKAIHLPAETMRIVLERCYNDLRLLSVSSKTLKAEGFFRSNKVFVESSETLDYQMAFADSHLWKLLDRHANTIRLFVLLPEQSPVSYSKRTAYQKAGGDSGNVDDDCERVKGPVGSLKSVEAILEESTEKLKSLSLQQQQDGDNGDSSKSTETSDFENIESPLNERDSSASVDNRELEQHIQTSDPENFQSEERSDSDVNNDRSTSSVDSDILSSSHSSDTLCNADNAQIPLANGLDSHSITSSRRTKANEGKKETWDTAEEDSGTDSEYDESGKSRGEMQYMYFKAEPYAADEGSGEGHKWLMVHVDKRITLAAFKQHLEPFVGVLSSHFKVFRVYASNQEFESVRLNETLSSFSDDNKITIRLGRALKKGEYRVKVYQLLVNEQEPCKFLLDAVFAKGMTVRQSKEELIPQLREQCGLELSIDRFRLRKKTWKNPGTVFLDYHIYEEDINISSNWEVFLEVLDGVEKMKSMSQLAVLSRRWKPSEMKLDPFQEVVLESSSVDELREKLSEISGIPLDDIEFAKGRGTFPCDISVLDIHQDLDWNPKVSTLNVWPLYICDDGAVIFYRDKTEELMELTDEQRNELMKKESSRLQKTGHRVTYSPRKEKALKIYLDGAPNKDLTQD
Procedure, shortened: as §1

USP48 = molecular target: T3, USP48 (UniProt Q86UV5)
T3 sequence (whole entry): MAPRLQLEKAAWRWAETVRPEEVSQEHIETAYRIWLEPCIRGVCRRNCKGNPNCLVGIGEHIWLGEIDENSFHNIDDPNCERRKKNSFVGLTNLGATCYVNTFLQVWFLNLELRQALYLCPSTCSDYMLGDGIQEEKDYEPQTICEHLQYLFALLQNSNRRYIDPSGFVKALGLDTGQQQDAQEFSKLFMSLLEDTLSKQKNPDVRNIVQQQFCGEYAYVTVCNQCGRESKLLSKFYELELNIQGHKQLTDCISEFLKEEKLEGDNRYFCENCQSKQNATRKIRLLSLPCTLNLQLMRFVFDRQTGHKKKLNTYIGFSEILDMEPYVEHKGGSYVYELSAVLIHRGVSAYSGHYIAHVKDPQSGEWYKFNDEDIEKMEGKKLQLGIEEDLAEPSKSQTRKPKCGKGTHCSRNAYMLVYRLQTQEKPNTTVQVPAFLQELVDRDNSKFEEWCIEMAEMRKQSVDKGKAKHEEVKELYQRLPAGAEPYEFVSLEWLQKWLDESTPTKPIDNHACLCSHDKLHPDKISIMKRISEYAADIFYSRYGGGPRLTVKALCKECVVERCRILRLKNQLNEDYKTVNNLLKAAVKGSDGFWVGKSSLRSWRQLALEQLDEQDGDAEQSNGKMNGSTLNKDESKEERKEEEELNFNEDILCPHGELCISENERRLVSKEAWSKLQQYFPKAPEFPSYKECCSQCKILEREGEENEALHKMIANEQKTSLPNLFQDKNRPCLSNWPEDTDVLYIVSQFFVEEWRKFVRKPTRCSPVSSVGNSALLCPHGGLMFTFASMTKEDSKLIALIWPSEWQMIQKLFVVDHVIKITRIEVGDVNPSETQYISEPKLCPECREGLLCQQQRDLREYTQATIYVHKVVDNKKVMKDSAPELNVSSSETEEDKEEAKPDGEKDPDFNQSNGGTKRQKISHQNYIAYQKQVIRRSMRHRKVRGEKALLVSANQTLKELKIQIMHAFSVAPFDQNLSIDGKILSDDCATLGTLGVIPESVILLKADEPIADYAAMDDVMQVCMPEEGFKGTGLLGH
Procedure, shortened: as §1

USP5 = molecular target: T4, USP5 (UniProt P45974)
T4 sequence (whole entry): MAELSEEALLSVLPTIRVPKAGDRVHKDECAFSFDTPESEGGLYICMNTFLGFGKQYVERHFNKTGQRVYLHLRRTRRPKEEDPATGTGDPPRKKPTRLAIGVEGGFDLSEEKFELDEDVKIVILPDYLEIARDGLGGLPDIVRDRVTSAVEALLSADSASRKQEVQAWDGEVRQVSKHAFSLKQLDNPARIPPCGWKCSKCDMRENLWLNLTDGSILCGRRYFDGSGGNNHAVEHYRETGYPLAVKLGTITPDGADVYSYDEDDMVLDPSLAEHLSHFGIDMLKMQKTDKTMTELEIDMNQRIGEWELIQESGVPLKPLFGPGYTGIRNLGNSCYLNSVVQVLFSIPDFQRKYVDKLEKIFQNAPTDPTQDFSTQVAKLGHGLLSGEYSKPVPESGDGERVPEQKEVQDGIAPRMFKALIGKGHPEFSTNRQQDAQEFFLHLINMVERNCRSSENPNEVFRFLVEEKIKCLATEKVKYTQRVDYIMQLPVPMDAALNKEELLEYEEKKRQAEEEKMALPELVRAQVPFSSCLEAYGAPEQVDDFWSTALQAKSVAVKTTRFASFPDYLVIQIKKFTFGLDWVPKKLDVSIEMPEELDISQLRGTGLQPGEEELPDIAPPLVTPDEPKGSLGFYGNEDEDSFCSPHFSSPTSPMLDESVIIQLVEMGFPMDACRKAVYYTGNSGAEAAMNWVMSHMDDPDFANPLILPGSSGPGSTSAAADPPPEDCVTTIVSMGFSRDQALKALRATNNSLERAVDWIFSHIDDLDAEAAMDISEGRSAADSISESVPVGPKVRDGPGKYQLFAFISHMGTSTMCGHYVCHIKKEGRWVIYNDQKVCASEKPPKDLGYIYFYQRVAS
Procedure, shortened: as §1

USP54 = USP54 (UniProt Q70EL1)
USP54, sequence (Q70EL1 whole entry): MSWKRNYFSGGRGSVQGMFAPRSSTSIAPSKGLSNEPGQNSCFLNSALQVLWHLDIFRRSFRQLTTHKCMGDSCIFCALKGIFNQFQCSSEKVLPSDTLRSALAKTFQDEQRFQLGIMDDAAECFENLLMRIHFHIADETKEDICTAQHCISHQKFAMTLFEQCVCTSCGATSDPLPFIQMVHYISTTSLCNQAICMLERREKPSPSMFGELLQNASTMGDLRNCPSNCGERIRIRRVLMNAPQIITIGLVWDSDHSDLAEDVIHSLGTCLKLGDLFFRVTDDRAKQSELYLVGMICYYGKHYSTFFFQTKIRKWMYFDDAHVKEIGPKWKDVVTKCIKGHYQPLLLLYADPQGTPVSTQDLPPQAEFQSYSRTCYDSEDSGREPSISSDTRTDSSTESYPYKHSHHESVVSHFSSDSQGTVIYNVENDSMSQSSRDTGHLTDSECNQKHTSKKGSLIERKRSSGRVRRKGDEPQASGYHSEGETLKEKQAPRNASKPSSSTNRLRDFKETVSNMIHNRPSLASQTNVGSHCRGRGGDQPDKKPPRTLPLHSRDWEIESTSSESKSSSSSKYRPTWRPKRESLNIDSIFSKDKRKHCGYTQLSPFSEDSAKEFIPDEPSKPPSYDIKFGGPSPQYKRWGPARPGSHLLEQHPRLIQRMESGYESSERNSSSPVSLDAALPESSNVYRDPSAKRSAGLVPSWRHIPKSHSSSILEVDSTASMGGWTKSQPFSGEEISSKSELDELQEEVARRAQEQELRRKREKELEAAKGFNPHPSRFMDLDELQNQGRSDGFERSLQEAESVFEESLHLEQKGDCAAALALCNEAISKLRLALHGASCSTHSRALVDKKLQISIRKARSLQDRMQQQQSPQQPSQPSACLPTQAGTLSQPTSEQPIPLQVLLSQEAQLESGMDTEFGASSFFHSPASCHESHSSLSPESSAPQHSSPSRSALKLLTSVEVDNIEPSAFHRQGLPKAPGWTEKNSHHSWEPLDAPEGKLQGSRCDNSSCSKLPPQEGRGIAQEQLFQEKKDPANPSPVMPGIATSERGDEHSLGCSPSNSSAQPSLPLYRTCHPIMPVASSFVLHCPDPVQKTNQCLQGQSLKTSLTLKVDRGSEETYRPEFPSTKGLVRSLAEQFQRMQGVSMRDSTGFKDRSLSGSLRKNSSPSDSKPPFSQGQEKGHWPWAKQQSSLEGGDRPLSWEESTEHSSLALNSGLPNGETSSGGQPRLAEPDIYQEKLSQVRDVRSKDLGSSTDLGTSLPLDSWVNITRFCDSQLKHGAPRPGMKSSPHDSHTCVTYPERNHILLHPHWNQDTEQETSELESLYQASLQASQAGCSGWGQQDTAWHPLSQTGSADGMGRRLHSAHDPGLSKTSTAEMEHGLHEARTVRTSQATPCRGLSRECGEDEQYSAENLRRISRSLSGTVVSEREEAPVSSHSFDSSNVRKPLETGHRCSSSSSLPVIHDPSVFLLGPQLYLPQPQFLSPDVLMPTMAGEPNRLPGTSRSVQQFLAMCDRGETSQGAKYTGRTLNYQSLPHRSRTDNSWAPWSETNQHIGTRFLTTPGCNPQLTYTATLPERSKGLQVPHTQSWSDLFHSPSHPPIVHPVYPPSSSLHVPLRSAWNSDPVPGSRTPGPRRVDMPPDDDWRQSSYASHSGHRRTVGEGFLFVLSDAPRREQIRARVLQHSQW
Procedure, shortened: as §1

USP7 = USP7 (UniProt Q93009)
USP7, sequence (Q93009 whole entry, looked up): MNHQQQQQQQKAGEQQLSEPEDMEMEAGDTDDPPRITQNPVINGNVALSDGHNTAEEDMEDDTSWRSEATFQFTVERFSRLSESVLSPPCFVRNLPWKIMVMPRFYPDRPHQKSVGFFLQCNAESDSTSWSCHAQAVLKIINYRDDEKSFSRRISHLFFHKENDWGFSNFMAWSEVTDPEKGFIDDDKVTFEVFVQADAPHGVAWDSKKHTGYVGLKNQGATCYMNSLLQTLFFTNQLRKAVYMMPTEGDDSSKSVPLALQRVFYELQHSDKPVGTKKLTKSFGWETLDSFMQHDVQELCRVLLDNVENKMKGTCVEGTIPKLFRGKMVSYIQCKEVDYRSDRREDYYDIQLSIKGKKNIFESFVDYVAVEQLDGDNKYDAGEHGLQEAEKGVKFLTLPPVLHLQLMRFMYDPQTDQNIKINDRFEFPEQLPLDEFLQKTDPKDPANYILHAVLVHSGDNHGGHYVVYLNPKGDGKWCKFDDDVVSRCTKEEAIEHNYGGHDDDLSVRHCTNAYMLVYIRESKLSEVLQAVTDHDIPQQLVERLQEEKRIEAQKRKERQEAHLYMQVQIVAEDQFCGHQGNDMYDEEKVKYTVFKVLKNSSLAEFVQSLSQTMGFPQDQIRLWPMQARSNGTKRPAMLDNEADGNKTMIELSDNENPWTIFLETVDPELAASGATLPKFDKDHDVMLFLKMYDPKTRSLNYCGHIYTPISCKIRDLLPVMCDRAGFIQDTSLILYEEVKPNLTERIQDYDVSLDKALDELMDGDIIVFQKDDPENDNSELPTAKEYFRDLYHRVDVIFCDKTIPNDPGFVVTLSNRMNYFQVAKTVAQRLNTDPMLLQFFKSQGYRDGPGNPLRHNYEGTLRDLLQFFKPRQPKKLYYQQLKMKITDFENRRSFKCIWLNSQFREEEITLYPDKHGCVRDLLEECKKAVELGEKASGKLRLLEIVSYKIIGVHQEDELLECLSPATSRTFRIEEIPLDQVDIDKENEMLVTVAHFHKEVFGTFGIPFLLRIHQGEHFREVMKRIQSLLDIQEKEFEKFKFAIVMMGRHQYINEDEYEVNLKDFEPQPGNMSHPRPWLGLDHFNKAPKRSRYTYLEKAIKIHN
Procedure, shortened: as §1

USP8 = molecular target: T5, USP8 (UniProt P40818)
T5 sequence (whole entry): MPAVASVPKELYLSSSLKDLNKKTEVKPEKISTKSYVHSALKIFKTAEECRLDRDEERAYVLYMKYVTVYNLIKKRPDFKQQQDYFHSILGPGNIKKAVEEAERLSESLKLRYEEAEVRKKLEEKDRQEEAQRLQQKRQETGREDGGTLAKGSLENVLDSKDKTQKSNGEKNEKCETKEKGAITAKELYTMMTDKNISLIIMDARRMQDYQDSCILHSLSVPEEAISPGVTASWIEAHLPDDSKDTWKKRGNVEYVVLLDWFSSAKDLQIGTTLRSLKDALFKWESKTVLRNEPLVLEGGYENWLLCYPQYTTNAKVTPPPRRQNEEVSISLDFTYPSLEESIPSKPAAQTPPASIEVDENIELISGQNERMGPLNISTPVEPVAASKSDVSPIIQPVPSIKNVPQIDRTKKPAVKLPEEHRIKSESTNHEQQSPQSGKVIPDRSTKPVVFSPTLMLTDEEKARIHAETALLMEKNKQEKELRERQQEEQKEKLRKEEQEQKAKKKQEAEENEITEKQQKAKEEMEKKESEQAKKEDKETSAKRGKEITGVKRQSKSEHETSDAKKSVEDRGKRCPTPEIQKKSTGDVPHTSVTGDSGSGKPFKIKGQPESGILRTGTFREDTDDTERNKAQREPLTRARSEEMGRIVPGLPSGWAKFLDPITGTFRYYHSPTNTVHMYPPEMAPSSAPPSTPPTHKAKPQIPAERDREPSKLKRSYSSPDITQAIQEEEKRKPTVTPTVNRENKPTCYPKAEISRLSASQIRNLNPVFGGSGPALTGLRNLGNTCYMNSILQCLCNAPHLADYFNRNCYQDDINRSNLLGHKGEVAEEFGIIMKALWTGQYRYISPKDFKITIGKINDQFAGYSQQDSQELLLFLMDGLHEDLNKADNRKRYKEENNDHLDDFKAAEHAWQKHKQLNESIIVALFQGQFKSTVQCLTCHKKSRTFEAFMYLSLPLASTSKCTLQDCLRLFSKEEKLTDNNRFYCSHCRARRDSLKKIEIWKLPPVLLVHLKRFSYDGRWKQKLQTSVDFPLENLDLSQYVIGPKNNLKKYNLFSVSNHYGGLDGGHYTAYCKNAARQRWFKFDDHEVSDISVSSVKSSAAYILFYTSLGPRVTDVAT
Procedure, shortened: as §1

Measured: log2 ratio of Biotin-Ahx-Ub-VS probe labelling

O=C(CCl)Nc1cc(Cl)ccc1-n1cncn1
inactive: USP42 0.477 | USP46 -0.691 | USP47 -0.4 | USP48 -0.638 | USP5 -0.61 | USP54 0.943 | USP8 -0.73
active: USP7 -1.33
